# Results as given in PubChem BioAssay (NCI).
# Where “and” joins values, the source holds several entries; their conditions need not be identical. Equal entries are not always repeated. Compounds without any hit were thinned out: in the full panel of roughly 83,000, 20% have a hit.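 How to read the values: 0–100, growth inhibition (40 = 60% inhibited); 0, no net growth; -100 to 0, cell death (-40 = 40% of starting cells died; -100 = all dead).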 Calls of active or inactive are those of the source. The calls were made as follows: active = growth percent below 10; inactive = the rest.
# System: MDA-MB-468 breast
# Assay: NCI-60 one-dose screen, 48 h (100 = growth as untreated, 0 = no growth, -100 = all killed)
# Details: 10 µM unless noted
row,SMILES,growth
1,CCOC1=C(Cl)C(=O)C(OCC)=C(Cl)C1=O,103% (inactive)
2,COc1ccc2c(c1)oc1c(C)c3c(c(C)c12)C(=O)N(N)C3=O,59.7% (inactive)
3,COc1ccc(-c2[nH][nH]c(=O)c2-c2nc3ccccc3s2)cc1,119% (inactive)
4,COc1cc(-c2c3c(cn2S(=O)(=O)c2ccccc2)-c2nc(N)sc2CC3)cc(OC)c1OC,23.4% (inactive)
5,COc1ccc(/C=C2\CN(C(=O)C(Cl)Cl)C/C(=C\c3ccc(OC)cc3)C2=O)cc1,-27.5% (active)
6,COc1ccc(C(=O)/C=C/c2c(Cl)nc3c(c(C)nn3-c3ccccc3)c2-c2ccc(Br)cc2)cc1,103% (inactive)
7,CC(=O)[C@@H]1CC[C@]2(C(N)=O)CC[C@]3(C)[C@H](CC[C@@H]4[C@@]5(C)CCC(=O)C(C)(C)[C@@H]5CC[C@]43C)[C@@H]12,98.5% (inactive)
8,C[n+]1cc2cc(C(N)=O)[nH]c3c(=N)c(Cl)c(N)c1c23,53.3% (inactive)
9,COc1ccccc1CNCCN1C(=O)c2ccc3c4c(ccc(c24)C1=O)C(=O)N(CCNCc1ccccc1OC)C3=O,-92.8% (active)
10,Cc1ccc(C2=NN(C)C(=O)C3(CCCC3)C2)cc1,98.7% (inactive)
11,CN1CCN(CCOc2ccc(-c3cnc4c(-c5cccc(F)c5F)cnn4c3)cc2)CC1,94.8% (inactive)
12,COC(=O)c1cccc(NC2=C(Cl)C(=O)c3nc(C)ccc3C2=O)c1,-71.3% (active)
13,CN1CC[C@@H]2[C@@]3(C)CC[C@H](O)C(C)(C)[C@@H]3CC[C@@]2(C)[C@]2(C)CC[C@@]3(CO)CCC(C)(C)C[C@@H]3C12 (stereo not given in full),62% (inactive)
14,CC(C)(C)c1ccc2oc(=O)n(SC(Cl)(Cl)Cl)c2c1,126% (inactive)
15,CC1O[C@@H](OC2[C@H](OC(=O)/C=C/c3ccc(O)c(O)c3)C(COC3O[C@H](C)C(O)C(O)[C@@H]3O)O[C@@H](OCCc3ccc(O)c(O)c3)[C@H]2O)[C@@H](O)C(O)[C@H]1O (stereo not given in full),106% (inactive)
16,COc1cccc(/C=C/C(=O)c2cc3c(N)c(C(=O)Nc4ccccc4)sc3nc2C)c1,15.3% (inactive)
17,Cc1ccc(S(=O)(=O)N2CCCC2CO)cc1 (stereo not given),86.3% (inactive)
18,Cc1cc(C(=O)Nc2cc(Nc3ncccc3-c3ncnc4nc[nH]c34)ccc2F)cc(C(F)(F)F)c1,93.6% (inactive)
19,COc1cc(-c2csc(NC(=O)Nc3ccc(C(F)(F)F)cc3)n2)cc(OC)c1OC,-8.63% (active)
20,CCCCCCCCC(C)OC(=O)c1nn(C(C)=O)c2ccccc12 (stereo not given),96.8% (inactive)

row,SMILES,growth
1,CC1=NNC(=O)C1C (stereo not given),95.8% (inactive)
2,Clc1cccc(Cl)c1CSc1nc2ccccc2n2cccc12,18.9% (inactive)
3,C=CCn1c(SCC(=O)Nc2cccc(C(=O)/C=C/c3cccc([N+](=O)[O-])c3)c2)nc2ccccc2c1=O,89.2% (inactive)
4,C=C1C(=O)O[C@H]2[C@H]1CC/C(Cn1cc(-c3cc(C)c(C)cc3C)nn1)=C\CC[C@@]1(C)O[C@@H]21,-75.6% (active)
5,O=C1Nc2ccccc2C2c3cccn3-c3ccccc3N12 (stereo not given),47.8% (inactive)
6,OC(c1cc(C(F)(F)F)nc2c(C(F)(F)F)cccc12)C1CCCCN1 (stereo not given),-5.03% (active)
7,CC(C)c1ccc2c(c1)CCC1C2CCCC1(C)NCc1ccccc1 (stereo not given),-44.5% (active)
8,O=C(Cc1cccc2ccccc12)N/N=C/c1ccc2c(c1)CCC2,72.3% (inactive)
9,COc1cc(Nc2ncnc(Nc3ccc4c(n3)NC(=O)C(C)(C)O4)n2)cc(OC)c1OC,-24.5% (active)
10,COc1cccc2c1C(=O)c1c(O)c3c(c(O)c1C2=O)C[C@@](O)(C(=O)CO)C[C@@H]3O[C@H]1C[C@H](N)[C@@H](O)[C@H](C)O1,-57% (active)
11,COc1ccc2c(c1)C(=O)/C(=C/c1ccccn1)CC2,40.4% (inactive)
12,CCCOCc1cn[nH]n1,105% (inactive)
13,COc1ccc(C2CC(c3ccc(OC)cc3OC)=NN2c2ccc(S(N)(=O)=O)cc2)cc1 (stereo not given),64.8% (inactive)
14,O=c1cc(-c2ccccc2)[nH]n1-c1nc2ccccc2[nH]1,66.2% (inactive)
15,c1ccc2c(CC3=NCCN3)cccc2c1,92.3% (inactive) and 101% (inactive)
16,CC1(C)NCCC[C@]2(C)[C@H]3CC(=O)[C@H]4[C@@H]5C[C@](C)(CO)CC[C@]5(C)CC[C@@]4(C)[C@]3(C)CC[C@@H]12,86.9% (inactive)
17,Cc1cc(Br)ccc1-n1cc(C#N)c(N)c1C(=O)c1ccc(Br)cc1,93.4% (inactive)
18,CC[C@H](CC[C@@H](C)[C@H]1CC[C@H]2[C@@H]3CC=C4C[C@@H](O)CC[C@]4(C)[C@H]3CC[C@]12C)C(C)C,98.7% (inactive) and 91.8% (inactive)
19,NC(=S)N/N=C/c1ccc(OC(=O)COc2ccccc2)cn1,29.7% (inactive)
20,FC(F)(F)c1cccc(CNC2CCN(CCc3ccccc3)CC2)c1,87.2% (inactive)
